# Compound activity (PubChem BioAssay)
# NPC1 promoter act: qHTS Assay for NPC1 Promoter Activators | Huh7 NPC1 promoter luciferase reporter, 24 h | actives 2.4% (n = 320,000) | Potency, µM (titrated, usually from 9.22 µM), for inactives: at the highest dose activation, most hits filed as activators; further: % of control where 0% means no effect; nearly all actives have a fitted effect of over 60% in size
#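 Luminescence from an NPC1 promoter-driven luciferase reporter in stably transfected Huh7 cells was measured after 24 h compound treatment at 37 °C, followed by 10 min ambient incubation with luciferase detection reagent.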
# SMN2 splice enh: qHTS Assay for Enhancers of SMN2 Splice Variant Expression; HEK293 SMN2-luciferase splicing reporter, luminescence, 30-36 h; Potency, µM (doses to about 46.1 µM), without a hit: at the highest dose activity change, positive = activation, most hits filed as activators; actives 2.8% (n = 210,000); further: % of control where 0% means no effect; nearly all actives have a fitted effect of over 55% in size
#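 HEK293 cells carry an SMN2 […]–luciferase reporter in which exon 7 inclusion puts luciferase in frame. Cells were plated 10-12 h before compound addition, then incubated 30-36 h at 37C. ONE-Glo luminescence was read; sodium butyrate at 4.5 mM final served as control.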
# ELG1 repair inh: qHTS screen for small molecules that inhibit ELG1-dependent DNA repair in human embryonic kidney (HEK293T) cells expressing luciferase-tagged ELG1; HEK293T ELG1-luciferase reporter, luminescence, 16 h; DNA damage induced by 5-fluorouridine; Potency, µM (titrated, usually from 46.1 µM), without a hit: at the top dose activity change, negative = inhibition, actives largely listed as inhibitors; actives 2.3% (n = 330,000); further: on the % scale 0 is the no-effect control and ±100 the full control effect; nearly all actives have a fitted effect of over 55% in size
#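 Overnight (16 hr) co-exposure of 2,000 cells/well to 5-fluorouridine and compound at 37 °C preceded detection. Luciferase was quantified via ONE-Glo luminescence; loss of signal denotes inhibition.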
# ELG1 genotoxic: qHTS screen for small molecules that induce genotoxicity in human embryonic kidney (HEK293T) cells expressing luciferase-tagged ELG1 | HEK293T ELG1-luciferase reporter, luminescence, 16 h | Potency, µM (top dose mostly 46 µM), for inactives: at the top dose activity change, positive = activation, actives largely listed as activators | actives 1.3% (n = 330,000) | AID 504466, 2011; further: % of control where 0% means no effect; nearly all actives have a fitted effect of over 60% in size
#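 DMSO vehicle served as control against compound-treated ELG1-luciferase HEK293T cells; exposure lasted 16 hr at 37 °C and 5% CO2, followed by ONE-Glo luminescence detection after 30 min.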
# FLuc modulator: qHTS profiling assay for firefly luciferase inhibitor/activator using purifed enzyme and Km concentrations of substrates (counterscreen for miR-21 project) | AID 588342, 2011 | Luciferin 4-monooxygenase (Photinus pyralis), P08659 | purified FLuc, Km substrates, luminescence inhibition | Potency, µM (series often up to 57.5 µM), without a hit: at the highest dose activity change, negative = inhibition, actives largely listed as inhibitors | actives 6.9% (n = 360,000);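 further: plate controls were vehicle for no effect and reference inhibitor for full effect; nearly all actives have a fitted effect of over 55% in size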
# Target sequence (P08659 whole entry, looked up): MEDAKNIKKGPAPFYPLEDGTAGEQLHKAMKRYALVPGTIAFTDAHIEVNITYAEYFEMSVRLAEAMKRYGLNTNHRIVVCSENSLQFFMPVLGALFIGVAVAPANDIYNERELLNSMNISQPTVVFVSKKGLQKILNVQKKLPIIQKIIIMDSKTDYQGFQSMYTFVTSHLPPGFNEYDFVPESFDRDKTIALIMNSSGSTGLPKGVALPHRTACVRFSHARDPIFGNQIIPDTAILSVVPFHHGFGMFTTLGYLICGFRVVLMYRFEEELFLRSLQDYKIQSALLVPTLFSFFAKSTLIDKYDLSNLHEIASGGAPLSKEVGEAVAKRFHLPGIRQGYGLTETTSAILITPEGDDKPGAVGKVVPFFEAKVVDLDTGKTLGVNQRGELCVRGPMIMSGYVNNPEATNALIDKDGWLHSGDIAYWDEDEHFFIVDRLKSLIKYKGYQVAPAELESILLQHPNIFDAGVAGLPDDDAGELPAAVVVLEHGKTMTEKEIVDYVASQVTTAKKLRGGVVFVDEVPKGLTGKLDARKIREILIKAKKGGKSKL
#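 Purified P. pyralis luciferase (10nM final) with 10uM D-luciferin and 10uM ATP (Km levels) in 50mM Tris acetate pH 7.5, 10mM Mg acetate, 0.01% Tween-20, 0.05% BSA; qHTS 6-point titration, ~60 µM downward; luminescence read.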
# Rab9 promoter act: qHTS Assay for Rab9 Promoter Activators | Huh7 Rab9 promoter-luciferase reporter, luminescence, 24 h | Potency, µM (series often up to 9.22 µM), for the others: top-dose activation, negative = inhibition, usual class: activators | actives 2.8% (n = 320,000); further: % of control where 0% means no effect; nearly all actives have a fitted effect of over 60% in size
#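 Using Huh7 cells stably transfected with Rab9 promoter–luciferase, compounds were incubated 24 h at 37 °C, 5% CO2; luciferase luminescence was read 10 min after reagent addition.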
# * = called active by the depositor; ? = inconclusive; · = no result given; [ ] = another dose, or the depositor's remark. This is a sample that favours compounds with a hit; in the whole collection about 9.2% have one here. The call rests on the fitted dose curve; in most records, active means well fitted curve in the direction sought with a large enough effect; inconclusive means small, poorly fitted or top-dose-only effect, or another doubt; inactive means no such curve, though single readings can be large; an effect the other way counts as inactive or inconclusive. Potency means the concentration at half of the fitted maximal effect.
SMILES,NPC1 promoter act,SMN2 splice enh,ELG1 repair inh,ELG1 genotoxic,FLuc modulator,Rab9 promoter act
CS(=O)(=O)N(Cc1nc(-c2ccc(F)cc2)no1)c1ccccc1Cl,-5%,·,?,11%,1%,-4%
O=C(NCc1cccnc1)Nc1ccc(Cl)c(Cl)c1,18%,·,?,11%,?,?
COc1ccc2c(c1)c(/C=N/Nc1nc3ccccc3[nH]1)c(C)n2C,6%,·,?,4%,9.5µM*,0%
COc1ccc(-c2coc3c(O)c(OC)ccc3c2=O)cc1,·,1.6µM*,·,·,·,·
COC(=O)c1ccc(NC(=O)Nc2ccc(F)cc2)cc1,?,-4%,?,8%,11µM*,?
Cc1ccc(S(=O)(=O)N2CCCC(C(=O)NCCc3ccc(S(N)(=O)=O)cc3)C2)cc1 (stereo not given),1%,·,-5%,-6%,1%,0%
CCOc1ccc2nc(N3CCCC(C(=O)Nc4cccc(Cl)c4C)C3)sc2c1 (stereo not given),·,7.9µM*,·,·,3.4µM*,·
Cc1ccc2c(C)c(C(=O)Nc3ccc(S(=O)(=O)Nc4onc(C)c4C)cc3)oc2c1,-5%,·,2%,0%,-17%,-3%
NC(=O)COc1ccc(NC(=O)OCc2ccccc2)cc1,20%,21%,?,?,12µM*,17%
Cc1ccc(NC(=O)c2cccc(C(=O)Nc3ccc(C)cc3C(=O)O)c2)c(C(=O)O)c1,-1%,·,?,-11%,27µM*,-4%[1.84 µM]
COc1cc(/C=N/Nc2nc(-c3ccc(S(=O)(=O)N(C)C)cc3)cs2)ccc1O,-10%,·,12µM*,-25%,3.4µM*,-9%
C/C(=N\NC(=O)c1cccc(O)c1)c1cccc(NC(=O)c2ccc(F)cc2)c1,?,·,?,3%,1.9µM*,14%
COc1ccc2oc3ccc(OC)cc3c(=O)c2c1,3.2µM*,?,?,?,3µM*,2.8µM*
CC1=C(C(=O)Nc2ccccc2C)C(c2ccco2)n2ncnc2N1 (stereo not given),·,·,·,·,-1%,·
CC(C)(C)Cc1nnc(NC(=O)c2ccc3c(c2)OCO3)s1,2.2µM*,·,?,?,?,2.2µM*
OCC[C@H]1C[C@H](O)[C@@H](O)[C@@]2(Cc3ccccc3O2)O1,1%,·,-1%,1%,1%,-6%
COc1ccc(N2CC(NS(=O)(=O)c3ccc(F)cc3)CC2=O)cc1 (stereo not given),-2%,·,-6%,0%,-1%,-1%
COC(=O)c1sc(N)c(C(=O)OC)c1COC(=O)CNS(=O)(=O)c1ccc(C)c(C)c1,-4%,-11%[1.84 µM],?,-1%,7%,-6%
COc1ccc(CC(=O)Nc2nc(-c3ccc(OC)c(OC)c3)cs2)cc1OC,-10%,·,18µM*,-29%,-7%,-9%
CC(C)(C)OC(=O)N1CCC(c2c(C(=O)Nc3ccc4c(c3)OCCO4)cnn2-c2ccc(Cl)cc2)CC1,·,·,·,·,-14%,·
Cc1ccc(SCC(=O)OCC(=O)N(C)CC(=O)Nc2ccccc2Cl)cc1C,-1%,·,4%,2%,0%,7%
Cc1cccc(Nc2ccc(NCc3ccccc3)nn2)c1,?,19%,?,1%,15µM*,?
Cn1c2ccccc2c(=O)c2cc(C#CC3(O)CCCCC3)ccc21,?,·,?,0.12µM*,0.076µM*,?
COCCCN=C1NN=C(c2cc(C)n(Cc3ccco3)c2C)CS1,6.3µM*,?,?,3.3µM*,2.7µM*,10%
Cc1cccc(NC(=O)Nc2ccc(Cl)c(Cl)c2)n1,?,·,?,?,2.4µM*,?
SMILES,NPC1 promoter act,SMN2 splice enh,ELG1 repair inh,ELG1 genotoxic,FLuc modulator,Rab9 promoter act
CC(=O)c1ccc(CCCCCCCCCC(=O)O)s1,-1%,9%,11%,0%,?,-4%
COc1ccc(/C=N/N=C2/NC(=O)C(CC(=O)O)S2)cc1OCc1ccccc1Cl (stereo not given),-1%,11%,-3%,-2%,-3%,-1%
Cc1ccc(Cl)cc1NC(=O)C1CCCN(S(=O)(=O)c2cccc3cccnc23)C1 (stereo not given),·,-8%,·,·,0%,·
CCc1ccc(NC(=O)c2ccc(C3SCC(=O)N3CCc3ccccc3)cc2)cc1 (stereo not given),2%,-95%,10µM*,-12%,-12%,-13%
CN(CC(=O)Nc1c(Cl)cccc1Cl)C(=O)C1CC(=O)N(Cc2ccccc2)C1 (stereo not given),4%[1.84 µM],·,13%,-1%,-2%,6%
CN(C)/C=N/c1nc(-c2ccc3ccccc3c2)cs1,0.5µM*,·,?,?,4.8µM*,0.35µM*
Fc1ccc(-c2nnc(-c3ccc(F)cc3)o2)cc1,2.8µM*,·,?,?,4.3µM*,?
COc1cc(C(C#N)N2N=C(c3ccccc3)CC2c2ccccc2)ccc1O (stereo not given),15%,-1%,?,?,?,12%
O=C(Nc1scc(-c2ccccc2)c1C(=O)O)c1ccco1,17%,?,?,?,11µM*,29%
CCc1ccc(C(=O)CC2(O)C(=O)N(Cc3ccc(C)cc3)c3ccccc32)cc1 (stereo not given),·,-9%,·,·,7.6µM*,·
COc1ccc(/C=N/NC(=O)CSc2ccccc2)cc1OC,2%,22%,16%,-1%,12µM*,-6%
